Test results published in PubChem BioAssay.
Activity calls are given as the source filed them.

Key:
[1] = test system: Human papillomavirus type 1a protein E7 (residues 44-93); experiment: HPV1a E7 fragment binders on microarrays, primary screen, biochemical, small-molecule microarray, residues 44-93, 635 nm fluorescence (AID 1108); conditions: small-molecule microarray binding, fluorescence 635 nm; higher = more signal;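 note: E7 fragment applied at 1 µg/mL in TBST for 1 h at 4 C; score combines spot fluorescence with its signal to noise ratio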
[2] = modulators of HCV replicon luciferase signal, primary screen, HCV replication inhibitor project, Huh7 cells, luciferase reporter (AID 1109); conditions: 48 h, higher = more signal;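 note: huh7 hepatoma cells harbouring a luciferase neomycin HCV replicon reporter; luciferase luminescence as measure of HCV replicon replication; test concentration not given here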
[3] = target: Left-right determination factor 2 (Homo sapiens) (UniProt O00292); experiment: LEFTY2 binders on small-molecule microarrays, primary screen, biochemical, small-molecule microarray, 635 nm fluorescence scan (AID 1110); conditions: LEFTY2 binding, higher = more signal
[4] = target: Calmodulin-1 (Homo sapiens) (UniProt P0DP23); experiment: CALM1 binders on microarrays, EGTA buffer, profiling panel, biochemical, small-molecule microarray, Cy5-labelled CALM1 (AID 1111); conditions: Cy5-CALM1 binding fluorescence, higher = more signal;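 note: labelled calmodulin applied in Tris saline Tween buffer holding calcium plus EGTA and DTT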
[5] = target: Calmodulin-1 (Homo sapiens) (UniProt P0DP23); experiment: calcium-bound CALM1 binders on microarrays, profiling panel, artefact control for SMM control-protein annotation, biochemical, small-molecule microarray, Cy5-labelled CALM1, plus calcium (AID 1112); conditions: Cy5-CALM1 binding fluorescence, higher = more signal;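 note: score merges spot fluorescence with signal to noise from triplicate slides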
[6] = small-molecule microarray binders of probe aWnt5a, primary screen, biochemical, biotinylated probe, 635/667 nm fluorescence (AID 1113); conditions: higher = more signal;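 note: score merges 667 nm fluorescence intensity with signal-to-noise per printed feature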
[7] = small-molecule microarray binders of probe aShh, primary screen, biochemical, biotinylated probe, 635/667 nm fluorescence (AID 1114); conditions: higher = more signal;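 note: probe is biotin-labelled aShh protein from a stem cell growth factor screen; measures binding of labelled protein to compounds printed on the slide; score merges feature fluorescence at 667 nm with signal-to-noise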
[8] = small-molecule microarray binders of probe aNog, primary screen, biochemical, biotinylated probe, 635/667 nm fluorescence (AID 1115); conditions: higher = more signal;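 note: probe is biotinylated aNog protein used at 0.15 µg/mL for 1 h at 4 C; z-score combines 667 nm fluorescence of each spot with its signal to noise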
[9] = target: Torsin-1A-interacting protein 1 (Homo sapiens) (UniProt Q5JTV8); experiment: LAP1 binders from COS7 cell lysate, primary screen, small-molecule microarray, 635/667 nm fluorescence (AID 1116); conditions: COS7-hLAP1 lysate binding, 635 nm fluorescence, higher = more signal
[10] = target: Alpha-bungarotoxin (Bungarus multicinctus) (UniProt P60615); experiment: alpha-bungarotoxin binders on microarray, profiling panel, artefact control for SMM control protein annotation, biochemical, small-molecule microarray, Alexa647 label, 635/667 nm fluorescence (AID 1117); conditions: alpha-BTX-A647 binding fluorescence, higher = more signal
[11] = target: Albumin (Bos taurus) (UniProt P02769); experiment: bovine serum albumin binders on microarray, profiling panel, artefact control for SMM control protein annotation, biochemical, small-molecule microarray, Alexa647 label, 635/667 nm fluorescence (AID 1118); conditions: BSA-A647 binding, fluorescence 635 nm, higher = more signal;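 note: score merges 667 nm emission intensity and signal-to-noise per printed compound spot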
[12] = small-molecule microarray binders of probe aXIP, primary screen, biochemical, NeuroSMM set, 635/667 nm fluorescence (AID 1119); conditions: higher = more signal, called active from +8 up or from −8 down;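 note: probe is the protein aXip251-270 applied at 1 µg/mL to compound-printed slides; binding of probe to printed compounds measured as 667 nm fluorescence plus signal to noise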
[13] = small-molecule binders of probe aNOTCH3, primary screen, biochemical, small-molecule microarray, 635/667 nm fluorescence (AID 1120); conditions: higher = more signal;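 note: probe is a biotin-tagged antibody raised against NOTCH3 rather than NOTCH3 protein; score merges spot fluorescence near 667 nm with spot signal to noise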
[14] = small-molecule binders of probe aNOTCH2, primary screen, biochemical, small-molecule microarray, 635/667 nm fluorescence (AID 1121); conditions: higher = more signal;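 note: score merges feature fluorescence read at 667 nm with its signal to noise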
[15] = target: Carbonic anhydrase 2 (Homo sapiens) (UniProt P00918); experiment: CAII small-molecule binders, profiling panel, biochemical, small-molecule microarray, Alexa647-labelled CAII (AID 1122); conditions: CAII-A647 binding fluorescence, higher = more signal
[16] = COS7 lysate on small-molecule microarray, probe aHis, 635 nm (AID 1123); conditions: COS7 cell lysate, fluorescence, higher = more signal;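 note: z-score combines 667nm fluorescence intensity with signal-to-noise per printed compound spot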
[17] = compound binding in COS7 lysate, probe aLAP1, primary screen, cell lysate, small-molecule microarray (AID 1124); conditions: probe aLAP1, fluorescence, higher = more signal;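 note: lysate comes from COS7 cells expressing LAP1 and is applied at 0.3 µg/mL; score merges spot fluorescence near 667 nm with signal-to-noise over triplicate slides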
[18] = test system: Sam68 (KHDRBS1); experiment: Sam68 small-molecule binders, primary screen, biochemical, small-molecule microarray, 635 nm fluorescence (AID 1125); conditions: small-molecule microarray binding, higher = more signal;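 note: score merges 667 nm channel intensity with signal to noise over triplicate slides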
[19] = test system: Chordin-like protein 2 (CHRDL2); experiment: CHRDL2 small-molecule binders, primary screen, biochemical, small-molecule microarray, 635 nm fluorescence (AID 1126); conditions: small-molecule microarray binding, fluorescence 635 nm; higher = more signal;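 note: printed compound slides probed with Chrdl2 protein at 4 µg/mL for 1 h at 4 C; score merges 667 nm emission intensity with signal to noise over three replicate slides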
[20] = target: Concanavalin-A (Canavalia ensiformis) (UniProt P02866); experiment: ConA small-molecule binders, primary screen, artefact control for SMM control protein annotation, biochemical, small-molecule microarray, Alexa647 label, 635 nm (AID 1127); conditions: ConA-A647 binding fluorescence, higher = more signal;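 note: z combines 667 nm emission intensity with signal-to-noise across three replicate slides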
Chain of Concanavalin-A (Canavalia ensiformis) (P02866 whole entry, looked up): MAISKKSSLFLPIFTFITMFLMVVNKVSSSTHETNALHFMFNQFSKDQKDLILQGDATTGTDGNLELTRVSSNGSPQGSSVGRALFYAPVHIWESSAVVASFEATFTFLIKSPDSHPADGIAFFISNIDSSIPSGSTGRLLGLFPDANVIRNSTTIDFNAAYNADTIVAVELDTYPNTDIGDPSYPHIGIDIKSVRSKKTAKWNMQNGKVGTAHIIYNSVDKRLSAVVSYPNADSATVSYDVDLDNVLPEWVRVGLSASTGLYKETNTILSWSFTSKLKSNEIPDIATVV

Chain of Albumin (Bos taurus) (P02769 whole entry, looked up): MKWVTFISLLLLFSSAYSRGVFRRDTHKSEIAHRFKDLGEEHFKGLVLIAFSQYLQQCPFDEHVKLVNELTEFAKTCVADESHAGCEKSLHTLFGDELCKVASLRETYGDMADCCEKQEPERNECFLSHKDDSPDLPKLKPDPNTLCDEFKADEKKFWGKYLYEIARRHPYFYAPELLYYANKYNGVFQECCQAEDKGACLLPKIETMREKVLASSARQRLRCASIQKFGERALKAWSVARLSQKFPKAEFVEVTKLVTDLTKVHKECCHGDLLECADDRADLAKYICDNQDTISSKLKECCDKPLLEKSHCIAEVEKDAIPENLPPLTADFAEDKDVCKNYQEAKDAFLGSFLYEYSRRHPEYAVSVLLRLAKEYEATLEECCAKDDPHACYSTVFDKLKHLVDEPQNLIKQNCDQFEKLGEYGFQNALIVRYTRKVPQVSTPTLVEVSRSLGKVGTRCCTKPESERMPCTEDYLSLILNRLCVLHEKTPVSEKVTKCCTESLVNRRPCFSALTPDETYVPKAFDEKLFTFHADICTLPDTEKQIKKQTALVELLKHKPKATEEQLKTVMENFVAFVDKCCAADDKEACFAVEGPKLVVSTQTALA
Chain of Torsin-1A-interacting protein 1 (Homo sapiens) (Q5JTV8 whole entry, looked up): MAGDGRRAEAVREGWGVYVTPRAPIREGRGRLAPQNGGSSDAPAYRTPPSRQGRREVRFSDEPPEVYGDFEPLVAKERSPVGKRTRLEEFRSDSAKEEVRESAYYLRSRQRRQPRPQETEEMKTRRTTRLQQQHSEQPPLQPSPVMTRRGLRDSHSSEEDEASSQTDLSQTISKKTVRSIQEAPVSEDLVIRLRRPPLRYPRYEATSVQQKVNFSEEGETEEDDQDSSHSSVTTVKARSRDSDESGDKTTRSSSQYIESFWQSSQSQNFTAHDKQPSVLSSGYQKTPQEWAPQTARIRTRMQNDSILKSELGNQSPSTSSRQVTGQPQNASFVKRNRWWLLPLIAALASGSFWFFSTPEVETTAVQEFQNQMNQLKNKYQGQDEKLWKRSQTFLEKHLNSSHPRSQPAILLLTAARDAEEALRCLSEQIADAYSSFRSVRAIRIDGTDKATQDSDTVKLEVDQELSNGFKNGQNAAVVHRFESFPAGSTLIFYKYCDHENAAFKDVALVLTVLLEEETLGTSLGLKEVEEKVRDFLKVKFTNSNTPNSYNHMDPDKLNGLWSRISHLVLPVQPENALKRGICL
Chain of Alpha-bungarotoxin (Bungarus multicinctus) (P60615 whole entry, looked up): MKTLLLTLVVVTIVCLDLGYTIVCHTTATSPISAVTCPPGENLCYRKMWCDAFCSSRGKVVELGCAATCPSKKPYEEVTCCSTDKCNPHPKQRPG
Chain of Left-right determination factor 2 (Homo sapiens) (O00292 whole entry, looked up): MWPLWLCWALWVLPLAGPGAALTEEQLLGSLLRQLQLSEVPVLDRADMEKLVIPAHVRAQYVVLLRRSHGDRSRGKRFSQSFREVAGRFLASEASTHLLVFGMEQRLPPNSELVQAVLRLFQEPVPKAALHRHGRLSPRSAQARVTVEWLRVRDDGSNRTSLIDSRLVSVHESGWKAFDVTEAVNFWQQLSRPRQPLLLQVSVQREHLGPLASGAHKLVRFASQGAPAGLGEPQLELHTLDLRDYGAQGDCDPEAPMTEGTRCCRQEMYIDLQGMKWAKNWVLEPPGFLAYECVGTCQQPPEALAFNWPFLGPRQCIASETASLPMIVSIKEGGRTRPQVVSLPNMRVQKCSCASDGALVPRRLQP

SMILES | composite z-score [1] | z-score [2] | composite z-score [3] | composite z-score [4] | composite z-score [5] | composite z-score [6] | composite z-score [7] | composite z-score [8] | composite z-score [9] | composite z-score [10] | composite z-score [11] | composite Z-score [12] | composite z-score [13] | composite z-score [14] | composite z-score [15] | composite z-score [16] | composite z-score [17] | composite z-score [18] | composite z-score [19] | composite z-score [20]
Cc1ccc(S[C@]2(C(=O)NCCCN(C)C)CC(=O)N(C3CCCCC3)[C@@H]2c2ccc(CO)cc2I)cc1 | -1.32 | -3.67 | -0.848 | -0.454 | 0.49 | -0.0455 | 0.173 | 0.134 | 0.123 | -0.693 | -1.58 | -0.102 (inactive) | 0.0836 | -0.107 | 0.442 | 1.51 | 0.379 | -0.171 | -0.801 | -1.49
COc1cc2c(cc1OC)CN(C(=O)[C@H]1[C@@H]3C(=O)O[C@@H](c4ccccc4)[C@@H](c4ccccc4)N3[C@@H](c3ccc(O)cc3)[C@]13C(=O)Nc1ccc(C#CC4(O)CCCCCC4)cc13)CC2 | 1.4 | -1.47 | 1.36 | 2.21 | 1.2 | 0.808 | 0.382 | 2.35 | 3.48 | 2.79 | 0.693 | 1.04 (inactive) | 0.974 | 0.286 | 0.774 | 3.61 | 0.876 | 1.29 | 1.24 | 1.13
COCCOC(=O)N1C(=O)[C@@]2(c3cc(C#CCCO)ccc31)[C@H](C(=O)N1CCCCCCC1)[C@H]1C(=O)O[C@H](c3ccccc3)[C@H](c3ccccc3)N1[C@@H]2c1ccc(O)cc1 | 1.02 | -1.18 | 0.383 | 2.14 | 0.719 | 0.0775 | 0.814 | 0.916 | 2.56 | 1.45 | 0.792 | 0.516 (inactive) | 0.715 | 0.102 | 0.731 | 2.81 | 0.837 | 1.29 | 0.279 | 1.11
COc1ccc(-c2ccccc2[C@@H]2N[C@H](C(=O)O)CC[C@H]2C)cc1 | 0.404 | -0.388 | 0.594 | -0.27 | -0.699 | -0.0222 | 0.138 | 0.432 | 0.583 | 0.288 | -0.497 | 0.3 (inactive) | -0.0647 | -0.131 | 0.0441 | 0.711 | -0.423 | 0.297 | 0.456 | 0.301
COc1ccc([Si](C)(C)[C@H]2[C@H](CC(=O)N(CCO)Cc3ccccc3)O[C@@]3(C(=O)N(C)c4ccccc43)[C@@H]2C)cc1 | 1.3 | -3.22 | 0.664 | -0.416 | -0.398 | -0.0182 | -0.141 | -0.52 | 0.188 | 0.238 | 0.748 | -0.0798 (inactive) | 0.0833 | -0.155 | 0.384 | 0.136 | 0.177 | 1.05 | 1.21 | 0.664
C[C@H]1C2[C@H](Cc3ccccc3)NC(=O)[C@]23C(=O)N[C@H](Cc2ccccc2)C(=O)N[C@@H](Cc2ccccc2)C(=O)NC/C=C\C/C=C/C3[C@@H]2O[C@]12C (stereo not given in full) | -0.767 | -0.204 | 0.419 | -0.297 | -0.348 | -0.199 | -0.0553 | 0.471 | 0.86 | -0.506 | 0.992 | 0.448 (inactive) | 0.36 | -0.0942 | 0.742 | 0.0046 | 0.0901 | -0.221 | 0.371 | -1.08
O=C1C2C=CC(C(O)C#Cc3ccccc3)N(Nc3ccccc3)C2C(=O)N1c1ccccc1 (stereo not given) | -0.369 | -0.049 | -0.365 | 0.482 | 0.373 | -0.096 | -0.16 | 0.839 | 0.945 | 0.472 | 0.812 | 0.634 (inactive) | -0.0077 | -0.0176 | 0.812 | 1.94 | 0.435 | 0.432 | -0.575 | -0.414
CO[C@H]1COC(=O)[C@H](Cc2ccccc2)NC(=O)CC=C[C@@H](C)[C@H](OC)COC(=O)CC=C[C@@H]1C | 0.482 | 0.401 | 1.11 | -0.0075 | -0.61 | -0.134 | 0.0022 | -0.0682 | 0.311 | 0.426 | -0.108 | -0.225 (inactive) | 0.0319 | -0.0211 | -0.142 | 0.199 | -0.47 | 0.588 | 0.53 | 0.296
C=C(COC)/C(=C/C[C@@H](OC(=O)c1ccncc1)c1ccc(OCCO)cc1)c1cc(C(=O)OC)ccc1OC | 0.355 | -1.63 | -0.428 | 0.947 | -0.777 | -0.175 | -0.0146 | 0.475 | 1.45 | 2.04 | 0.655 | 0.345 (inactive) | 0.0631 | -0.0784 | 0.655 | 1.61 | 0.482 | 1.3 | -0.0659 | 1.06
CCC(=O)[C@]12O[C@@]3([C@@H]4C(=O)OCC[C@@H]41)N(Cc1ccccc1)C(C)=C(C(=O)OC)[C@@H](c1ccccc1)N3C2=O | -2.88 | 0.286 | 0.271 | -0.146 | -0.0047 | -0.16 | -0.0653 | -0.196 | -0.398 | -0.621 | 0.226 | -0.428 (inactive) | -0.207 | -0.164 | 0.463 | -0.859 | -0.242 | -1.07 | -0.334 | -1.17
